# From PubChem BioAssay (EPA / NIEHS)
# Several values for one entry are separate records, joined by “and”; a condition that tells them apart may be missing. Equal entries are not always repeated. Records with an inconclusive call do not appear. Activity calls are given as the source filed them. How the source made its calls, unless noted: active means hit-call score of the fitted dose curve at least 0.9, where 1 is the maximum; inactive means score below 0.9.
# Assays:
# [1] = CCTE_Shafer_MEA_acute_spike_number: CCTE's Neural Acute Assay for Total Number of Spikes, Shafer Lab (AID 2284008);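 on AC50: curve fitted for decrease in spike count so AC50 reflects inhibitors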
# Method in brief: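 Rat primary cortical neurons on 48-well MEA plates, DIV 13 or 15, at 37 C. 40 min baseline then 40 min with compound (0.03-40 uM); spikes detected at 8x rms noise, expressed as percent change from baseline.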
# [2] = CCTE_Shafer_MEA_acute_firing_rate_mean: CCTE's Neural Acute Assay for Mean Firing Rate, Shafer Lab (AID 2284009);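 further: analyzed for loss of signal so actives lower firing rate relative to DMSO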
# Method in brief: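 Rat primary cortical neurons on 48-well MEA plates, dosed at 0.03-40 uM on DIV 13 or 15; 40 min spontaneous activity recorded at 37 C before and after compound. Spike rate per electrode averaged per well, expressed as percent change from baseline.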
# [3] = CCTE_Harrill_HTTr_Viability_MCF7: CCTE's 6-hour Cell Viability Assessment for the High-Throughput Transcriptomics (HTTr) Platform, in MCF-7 cells cultured in DMEM + 10% fetal bovine serum, Harrill Lab (AID 2284010)
# Method in brief: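 Cells were dosed with chemicals in an eight-point dilution series, imaged 6 hours later for propidium iodide uptake, and the endpoint was analyzed by bidirectional fitting against DMSO as negative control.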
# [4] = CCTE_Harrill_HTTr_Apoptosis_MCF7: CCTE's 6-hour Apoptosis Assessment for the High-Throughput Transcriptomics (HTTr) Platform, in MCF-7 cells cultured in DMEM + 10% fetal bovine serum, Harrill Lab (AID 2284011)
# Method in brief: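 MCF-7 cells in DMEM + 10% FBS exposed 6 h to chemicals over an eight-point dilution series. Caspase-3/7 activation imaged by high-content CellEvent Green staining; fitted bidirectionally versus DMSO.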
# [5] = CCTE_Harrill_HTTr_CellCount_MCF7: CCTE's Cell Proliferation Assessment for the High-Throughput Transcriptomics (HTTr) Platform, Harrill Lab (AID 2284012; active means hit-call score of the fitted dose curve at least 0.9, where 1 is the maximum;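 further: count of Hoechst-stained nuclei per well by high-content imaging in MCF-7 cells; cells exposed to compound for six hours; intended direction is loss of nuclei count meaning fewer cells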)
# Method in brief: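 Chemicals in eight-point dilution series are added to MCF-7 cells for six hours, nuclei are stained with Hoechst and imaged, and per-well nuclei counts are fitted in both directions relative to DMSO controls.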
# [6] = biological target: Ratio of Nucleoli Translocation and Cytoplasm, AR (gene 367) (UniProt P10275); assay: UPITT_HCI_U2OS_AR_TIF2_Nucleoli_Cytoplasm_Ratio_Antagonist: University of Pittsburgh U2OS Androgen Receptor-Transcriptional Intermediary Factor 2 (AR-TIF2) Antagonism High Content Imaging Assay for Ratio of Nucleoli Translocation and Cytoplasm (AID 2283999; active means hit-call score of the fitted dose curve at least 0.9, where 1 is the maximum;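 further: antagonists lower the DHT-driven ratio of nucleolar to cytoplasmic red signal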)
# Method in brief: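 Human osteosarcoma U2OS line, AR fused to RFP, coactivator TIF2 fused to GFP. Cpds 20 uM final, 0.2% DMSO (screen); 0.195–50 uM final, 0.5% DMSO (CRC). Endpoint: nucleoli/cytoplasm red signal ratio, DHT as baseline, loss-of-signal antagonist mode.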
# Chain of Ratio of Nucleoli Translocation and Cytoplasm, AR (gene 367) (P10275 whole entry, looked up, the tested form may be a part): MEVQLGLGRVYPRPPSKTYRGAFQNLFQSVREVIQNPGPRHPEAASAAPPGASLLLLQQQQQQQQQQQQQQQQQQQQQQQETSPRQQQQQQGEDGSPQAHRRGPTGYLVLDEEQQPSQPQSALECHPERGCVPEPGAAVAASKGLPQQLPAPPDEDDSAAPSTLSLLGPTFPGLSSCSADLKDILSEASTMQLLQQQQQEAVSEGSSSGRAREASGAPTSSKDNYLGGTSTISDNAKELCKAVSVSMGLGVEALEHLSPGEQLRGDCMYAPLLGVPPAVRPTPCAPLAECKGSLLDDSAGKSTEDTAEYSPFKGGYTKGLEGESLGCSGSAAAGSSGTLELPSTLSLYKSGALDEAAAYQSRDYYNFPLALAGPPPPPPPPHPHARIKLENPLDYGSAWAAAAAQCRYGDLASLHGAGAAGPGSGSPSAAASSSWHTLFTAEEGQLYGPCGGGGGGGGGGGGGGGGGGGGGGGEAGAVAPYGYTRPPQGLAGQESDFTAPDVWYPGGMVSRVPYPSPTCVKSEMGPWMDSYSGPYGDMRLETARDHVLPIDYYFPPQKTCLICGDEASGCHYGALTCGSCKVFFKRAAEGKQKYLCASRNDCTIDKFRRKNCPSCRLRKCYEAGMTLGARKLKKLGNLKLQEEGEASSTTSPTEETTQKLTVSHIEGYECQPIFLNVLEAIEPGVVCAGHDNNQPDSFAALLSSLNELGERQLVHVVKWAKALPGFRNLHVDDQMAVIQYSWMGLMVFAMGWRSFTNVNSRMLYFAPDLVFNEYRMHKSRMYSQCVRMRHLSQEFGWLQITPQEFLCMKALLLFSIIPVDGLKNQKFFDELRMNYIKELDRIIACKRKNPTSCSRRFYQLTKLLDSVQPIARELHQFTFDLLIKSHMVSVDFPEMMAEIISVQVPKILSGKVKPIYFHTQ
smiles,measurement,setting,value
Clc1cccc(Cl)c1Cl,outcome,[1],inactive
same,outcome,[2],inactive
same,outcome,[3],inactive
same,outcome,[4],inactive
same,outcome,[5],inactive
CC(C)N(C(=O)CCl)c1ccccc1,AC50,[6],11.4 µM (active)
same,outcome,[3],inactive
same,outcome,[4],inactive
same,outcome,[5],inactive
CCOP(=S)(OCC)OP(=S)(OCC)OCC,outcome,[6],inactive
same,outcome,[3],inactive
same,outcome,[4],inactive
same,outcome,[5],inactive
O=C1c2ccccc2C(=O)C1C(=O)C(c1ccccc1)c1ccc(Cl)cc1 (configuration not stated),outcome,[6],inactive
O=S1OC[C@@H]2[C@H](CO1)[C@]1(Cl)C(Cl)=C(Cl)[C@@]2(Cl)C1(Cl)Cl (some centres not stated),outcome,[6],inactive
same,outcome,[3],inactive
same,outcome,[4],inactive
O=[N+]([O-])c1ccc(Cl)c([N+](=O)[O-])c1,AC50,[6],2.39 µM (active)
same,AC50,[3],67.7 µM (active) and 56.9 µM (active)
same,outcome,[4],inactive
same,outcome,[5],inactive
N#CS,outcome,[3],inactive
same,outcome,[4],inactive
CS(=O)(=O)c1ccc(C(=O)C2C(=O)CCCC2=O)c(Cl)c1COCC(F)(F)F,outcome,[1],inactive
same,outcome,[2],inactive
same,outcome,[3],inactive
same,outcome,[4],inactive
same,outcome,[5],inactive
O=C(CCl)Nc1ccccc1,AC50,[6],26.3 µM (active)
OC(Cc1ccccc1Cl)(Cn1[nH]cnc1=S)C1(Cl)CC1 (configuration not stated),outcome,[6],inactive
same,outcome,[3],inactive
same,outcome,[4],inactive
CCCCOC(=O)COC(=O)c1ccccc1C(=O)OCCCC,AC50,[1],0.0196 µM (active)
same,AC50,[2],0.0196 µM (active)
same,outcome,[3],inactive
same,outcome,[4],inactive
same,outcome,[5],inactive
O=C(NC(=O)c1c(F)cccc1F)Nc1cc(Cl)c(OC(F)(F)C(F)C(F)(F)F)cc1Cl (configuration not stated),outcome,[6],inactive
CC(C)(C)c1ccccc1O,AC50,[1],4.82 µM (active)
same,AC50,[2],4.87 µM (active)
same,outcome,[3],inactive
same,outcome,[4],inactive
same,outcome,[5],inactive
CNC(=O)O/N=C/C(C)(C)S(C)(=O)=O,outcome,[6],inactive
same,outcome,[3],inactive
same,outcome,[4],inactive
same,outcome,[5],inactive
CN(C)C(=S)S,outcome,[1],inactive
same,outcome,[2],inactive
same,outcome,[3],inactive
same,outcome,[4],inactive
C=CC(Cl)CCl (configuration not stated),outcome,[6],inactive
CCCCCCCCCCCCc1cccc(S(=O)(=O)O)c1,outcome,[1],inactive
same,outcome,[2],inactive
same,outcome,[3],inactive
same,outcome,[4],inactive
N#Cc1cccnc1,outcome,[1],inactive
same,outcome,[2],inactive
same,outcome,[3],inactive
same,outcome,[4],inactive
O=C(Cc1ccccc1)OCCc1ccccc1,AC50,[1],0.003 µM (active)
same,AC50,[2],0.003 µM (active)
same,outcome,[3],inactive
same,outcome,[4],inactive
same,outcome,[5],inactive
Cc1ccccc1OP(=O)(Oc1ccccc1C)Oc1ccccc1C,AC50,[1],25.4 µM (active)
same,outcome,[2],inactive
CCOP(=O)(OCC)OC(=CCl)c1ccc(Cl)cc1Cl,outcome,[3],inactive
same,outcome,[4],inactive
CCN(N=O)C(N)=O,outcome,[3],inactive
same,outcome,[4],inactive
CCOP(=S)(OCC)O/N=C(\C#N)c1ccccc1,outcome,[3],inactive
same,outcome,[4],inactive
same,outcome,[5],inactive
Oc1c(Br)cc(Br)cc1Br,outcome,[3],inactive
same,outcome,[4],inactive
CC(C=O)Cc1ccc2c(c1)OCO2 (configuration not stated),outcome,[3],inactive
same,outcome,[4],inactive
same,outcome,[5],inactive
C1CN2CCN1CC2,outcome,[3],inactive
same,outcome,[4],inactive
C#C[C@]1(O)CC[C@H]2[C@@H]3CCC4=CC(=O)CC[C@]4(C)[C@H]3CC[C@@]21C,outcome,[3],inactive
same,outcome,[4],inactive
CCCCCCCCCCCCCCC(Br)C(=O)O (configuration not stated),outcome,[3],inactive
same,outcome,[4],inactive
C[C@]12CC[C@@H](O)C[C@@H]1CC[C@@H]1[C@@H]2CC[C@]2(C)C(=O)CC[C@@H]12,outcome,[3],inactive
same,outcome,[4],inactive
Clc1cccc(Cl)c1,outcome,[3],inactive
same,outcome,[4],inactive
same,outcome,[5],inactive
COC(=O)c1cc(Oc2ccc(Cl)cc2Cl)ccc1[N+](=O)[O-],outcome,[3],inactive
same,outcome,[4],inactive
C[As+](C)(C)CC(=O)[O-],outcome,[3],inactive
same,outcome,[4],inactive
Nc1nc(N)nc(Cl)n1,outcome,[3],inactive
same,outcome,[4],inactive
O=NN1CCOCC1,outcome,[3],inactive
same,outcome,[4],inactive
CC(C)(C)c1ccc(CCOc2ncnc3ccccc23)cc1,outcome,[3],inactive
same,outcome,[4],inactive
CN(N=O)C(N)=O,outcome,[3],inactive
same,outcome,[4],inactive
C=CCN=C=S,outcome,[3],inactive
same,outcome,[4],inactive
O=C(N[C@H]1CN2CCC1CC2)c1ccc2c(c1)OCCO2,outcome,[3],inactive
same,outcome,[4],inactive
OCC(c1ccc(Cl)cc1)c1ccc(Cl)cc1,outcome,[3],inactive
same,outcome,[4],inactive
CC(C)[C@H](C(=O)OC(C#N)c1cccc(Oc2ccccc2)c1)c1ccc(OC(F)F)cc1 (some centres not stated),outcome,[3],inactive
same,outcome,[4],inactive
CC(C)O.CC(C)O.OCCN(CCO)CCO.OCCN(CCO)CCO.[Ti],outcome,[3],inactive
same,outcome,[4],inactive
CC1CC(=O)O1 (configuration not stated),outcome,[3],inactive
same,outcome,[4],inactive
C=CCc1ccccc1O,outcome,[3],inactive
same,outcome,[4],inactive
C[C@@H]1O[C@@H](O[C@H]2C[C@@H](O)[C@]3(CO)[C@H]4[C@H](O)C[C@]5(C)[C@@H](C6=CC(=O)OC6)CC[C@]5(O)[C@@H]4CC[C@]3(O)C2)[C@H](O)[C@H](O)[C@H]1O,outcome,[3],inactive
same,outcome,[4],inactive
COCC(=O)N(c1c(C)cccc1C)[C@H](C)C(=O)OC,outcome,[3],inactive
same,outcome,[4],inactive
O=NN1CCCCCC1,outcome,[3],inactive
same,outcome,[4],inactive
